Screens as filed in PubChem.
Pol eta inh – blocks human DNA polymerase eta activity. Q9Y253. recombinant Pol eta, fluorescent DNA replication assay. Potency, µM (doses to about 114 µM), inactives show at the top dose activity change, negative = inhibition, usual class: inhibitors. hit rate 1.2% among 390,000. AID 588591; further: on the % scale 0 is the no-effect control and ±100 the full control effect
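Pol eta (10 nM) was preincubated with compounds for 15 min at room temperature, after which fluorescent replication substrate (50 nM final) was added to start the reaction. Fluorescence was read kinetically at 0 and 10 min.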
Pol iota inh – inhibitors of human DNA polymerase iota | Pol iota fluorescent replication assay, 10 min | Potency, µM (doses to about 115 µM), for the others: at the highest dose activity, negative = inhibition, hits mostly inhibitors | hit rate 1% among 390,000 | Q9UNA4 | AID 588590
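Fluorescent replication assay read twice, at 0 min and 10 min after adding 50 nM (final) substrate. Enzyme (10 nM) and compounds were first incubated 15 min at room temperature; enzyme-free buffer wells were negative controls.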
POLB inh – inhibitors of human DNA polymerase beta; Pol beta primer extension/strand displacement, fluorescence kinetic; Potency, µM (highest dose often 114 µM), for inactives: at the highest dose activity change, negative = inhibition, hits mostly inhibitors; hit rate 1.3% among 340,000; further: on the % scale 0 is the no-effect control and ±100 the full control effect
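Pol beta (10 nM) was preincubated with compound for 15 min at room temperature. The reaction was then started with 50 nM substrate and read immediately and after a further 10 min at room temperature.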
FEN1 inhibitor – human FEN1 inhibition | Recombinant FEN1 flap cleavage, fluorescence, 15 min | Potency, µM (series often up to 114 µM), inactives show at the top dose activity change, negative = inhibition, hits mostly inhibitors | hit rate 0.35% among 390,000 | AID 588795; further: on the % scale 0 is the no-effect control and ±100 the full control effect; nearly all actives have a fitted effect of over 65% in size
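Nuclease activity of 10 nM FEN1 was measured after 15 min of room-temperature exposure to titrated compounds, by adding 50 nM flap substrate and reading plates at 0 and 15 min.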
WRN helicase inh – inhibitors of human WRN helicase | Q14191 | WRN helicase unwinding, fluorescent forked duplex, kinetic | Potency, µM (series often up to 114 µM), without a hit: at the highest dose activity change, negative = inhibition, actives largely listed as inhibitors | hit rate 0.46% among 360,000 | AID 651768; further: on the % scale 0 is the no-effect control and ±100 the full control effect; nearly all actives have a fitted effect of over 55% in size
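Screening of the MLSMR collection measured strand separation of a quenched forked DNA duplex (100 nM) by 20 nM WRN with 2 mM ATP, all final. Compounds were preincubated with enzyme 15 min at room temperature.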
Pol kappa inh – inhibitors of human DNA polymerase kappa; Q9UBT6; purified Pol kappa, fluorescent DNA synthesis assay, 10 min; Potency, µM (highest dose often 107 µM), for the others: at the highest dose activity, negative = inhibition, hits mostly inhibitors; hit rate 0.53% among 400,000; AID 588579; further: on the % scale 0 is the no-effect control and ±100 the full control effect
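Fluorescent qHTS in 1536-well format: enzyme (10 nM) and compound sat 15 min at room temperature before 50 nM substrate (final) was added. Signal taken at 0 and 10 min; no-enzyme buffer wells were negative controls.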
Starred values were filed as active, the others as inactive; [ ] = another dose, or the depositor's remark. Compounds with a hit are over-represented: about 2.4% of the library has one in this group of screens. The call rests on the fitted dose curve; in most records, active means well fitted curve in the direction sought with a large enough effect; inconclusive means small, poorly fitted or top-dose-only effect, or another doubt; inactive means no such curve, though single readings can be large; an effect the other way counts as inactive or inconclusive. Potency means the concentration at half of the fitted maximal effect.

CCC(=O)N(CCC(c1ccc(C)cc1)c1ccco1)Cc1ccco1 (centres undefined) was read as Pol eta inh inconclusive, Pol iota inh 45µM*, POLB inh 25µM*, FEN1 inhibitor -20%, WRN helicase inh inconclusive and Pol kappa inh inconclusive.
Screening CCCCC1=CC2=CC(=O)C(C)(OC(=O)c3cccs3)C(=O)C2=CO1 (centres undefined) returned Pol eta inh 22µM*, Pol iota inh inconclusive, FEN1 inhibitor -20%, WRN helicase inh -33% and Pol kappa inh inconclusive.
Cn1ccnc1SCC(=O)Nc1sccc1C#N was read as Pol eta inh inconclusive, Pol iota inh inconclusive, POLB inh 32µM*, FEN1 inhibitor -4%, WRN helicase inh -9%[57.1 µM] and Pol kappa inh inconclusive.
`Nc1ncc(Br)cc1N=Cc1ccccc1` gave Pol eta inh -24%, Pol iota inh 10µM*, POLB inh 40µM*, FEN1 inhibitor 6%, WRN helicase inh inconclusive and Pol kappa inh -28%.
For CN(C)S(=O)(=O)N1CCC(Oc2cccc(C(=O)N3CCCCCCC3)c2)CC1 the results were Pol eta inh -10%, Pol iota inh 89µM*, POLB inh 0%, FEN1 inhibitor 4%, WRN helicase inh -3%[11.6 µM] and Pol kappa inh -10%.
Screening C=CCSC1=N/C(=C\c2sccc2C)C(=O)S1 returned Pol eta inh -11%, Pol iota inh 9%, POLB inh -2%, FEN1 inhibitor -18%, WRN helicase inh -3% and Pol kappa inh -11%.
N#C/C(=C/c1ccc(-c2cc(C(=O)O)cc(C(=O)O)c2)o1)c1nc2ccccc2s1 was read as POLB inh 20µM*.
O=C1N/C(=N/O)S/C1=C/c1cccc([N+](=O)[O-])c1 was read as Pol eta inh -9%, Pol iota inh 55%, POLB inh -28%, FEN1 inhibitor -11%, WRN helicase inh -18% and Pol kappa inh -7%.
`N#Cc1cc(N2CCCCC2)c([N+](=O)[O-])cc1C#N` gave Pol eta inh -5%, Pol iota inh -11%, POLB inh 2%, FEN1 inhibitor 21%, WRN helicase inh 4% and Pol kappa inh -10%[60.1 µM].
Screening O=C(/C=C/c1ccco1)N(Cc1ccc(Cl)cc1)C1CCS(=O)(=O)C1 (centres undefined) returned Pol eta inh inconclusive, Pol iota inh 40µM*, POLB inh 2%, FEN1 inhibitor -2%, WRN helicase inh 13% and Pol kappa inh inconclusive.
For COc1ccc(Nc2nc3ccccc3c3nnc(C)n23)cc1Cl the results were Pol eta inh -15%, Pol iota inh 7%, POLB inh inconclusive, FEN1 inhibitor inconclusive and Pol kappa inh -6%.
`O=C(CSc1ncn(-c2ccccc2)n1)Nc1nc2ccccc2s1` gave Pol eta inh -17%, Pol iota inh -16%[58.9 µM], POLB inh -22%, FEN1 inhibitor -13%, WRN helicase inh -2% and Pol kappa inh -12%.
CCC1(OC(=O)CN(C)C)C(=O)OCc2c1cc1n(c2=O)Cc2cc3c(N)cccc3nc2-1 (centres undefined) was read as Pol eta inh 7.9µM*, Pol iota inh 8.9µM*, FEN1 inhibitor inconclusive, WRN helicase inh inconclusive and Pol kappa inh inconclusive.
`Cc1ccccc1NC(=O)NNC(=O)COc1ccc2ccccc2c1` gave Pol eta inh -12%, Pol iota inh inconclusive, POLB inh 16µM*, FEN1 inhibitor 6%, WRN helicase inh inconclusive and Pol kappa inh -14%.
Cc1nnc(N2CCC(C(=O)NCc3ccc(F)cc3)CC2)c2nn(-c3ccc(Cl)cc3)c(C)c12 was read as Pol eta inh -28%, Pol iota inh 27%, POLB inh 79µM*, FEN1 inhibitor 16% and Pol kappa inh -13%.
`Cc1ccc(/C=C2/SC(=O)NC2=S)o1` gave Pol eta inh 8.9µM*, Pol iota inh 7.1µM*, POLB inh 20µM*, FEN1 inhibitor 40µM*, WRN helicase inh 40µM* and Pol kappa inh 18µM*.
Screening COC(=O)c1ccccc1Nc1ccccc1 returned Pol eta inh -14%, Pol iota inh 2%, POLB inh 11%, FEN1 inhibitor -13%, WRN helicase inh 3% and Pol kappa inh -5%.
Screening O=C(COc1ccc2ccccc2c1)Nc1ccc(Cc2ccncc2)cc1 returned Pol eta inh inconclusive, Pol iota inh 25µM*, POLB inh inconclusive, FEN1 inhibitor 1%, WRN helicase inh -19%[57.1 µM] and Pol kappa inh -17%.
CS(=O)(=O)c1ccc(C(=O)OCC(=O)Nc2cccnc2Cl)cc1[N+](=O)[O-] was read as Pol eta inh 89µM*, Pol iota inh inconclusive, FEN1 inhibitor 3%, WRN helicase inh -19% and Pol kappa inh 9%.
Screening c1ccc2nccnc2c1 returned Pol iota inh -20%, FEN1 inhibitor -19% and Pol kappa inh -2%.
`O=C(COC(=O)c1ccccc1Cl)NCc1ccco1` gave Pol eta inh inconclusive, Pol iota inh inconclusive, FEN1 inhibitor -26%, WRN helicase inh inconclusive and Pol kappa inh -40%.
For CCOc1ccc2nc(N(Cc3cccnc3)C(=O)c3ccc4c(c3)OCCO4)sc2c1 the results were Pol eta inh -11%, Pol iota inh 6%, POLB inh 15%, FEN1 inhibitor -7% and Pol kappa inh -11%[60.1 µM].
O=C(Nc1ccc2nn(-c3ccccc3)nc2c1)c1cc2ccccc2o1 was read as Pol eta inh -2%, Pol iota inh inconclusive, POLB inh -1%, FEN1 inhibitor 12% and Pol kappa inh -19%.
Screening CC(C)CCNC(=O)C1CCN(C(=O)c2cc3sccc3n2Cc2ccc(Cl)cc2)CC1 returned Pol eta inh -17%, Pol iota inh 9%, POLB inh -14%, FEN1 inhibitor 3% and Pol kappa inh 7%.
COc1cc(/C=C2/SC(=Nc3ccc(O)cc3)NC2=O)cc(OC)c1O was read as Pol eta inh 3%, Pol iota inh inconclusive, POLB inh -22%, FEN1 inhibitor -17%, WRN helicase inh -15% and Pol kappa inh -28%.
For O=S(=O)(c1ccc(Br)cc1)c1nc(-c2cccs2)oc1SCc1ccccc1F the results were Pol eta inh -15%, Pol iota inh 8%, POLB inh -2%, FEN1 inhibitor 11% and Pol kappa inh 1%.
For CCOC(=O)c1c(-c2ccc(OC)c(OC)c2)csc1NC(=O)c1ccc(F)cc1 the results were Pol eta inh -6%, Pol iota inh 5%, POLB inh 6%, FEN1 inhibitor -3% and Pol kappa inh 7%.
For CCN(CC)S(=O)(=O)c1ccc2c(c1)N(CC(=O)Nc1ccc(F)cc1F)C(=O)C1CCCN21 (centres undefined) the results were Pol eta inh -3%, Pol iota inh 5%, POLB inh 20%, FEN1 inhibitor 3% and Pol kappa inh 1%.
